Consider 40 molecules from PubChem BioAssay (Tox21).

Values joined by “and” are separate entries in the source; they are usually repeats but may differ in a detail not shown here. Equal entries are not always repeated. Results filed as inconclusive are left out. Some compounds were tested as several samples or in several runs, with calls that do not always agree. Active and inactive are the calls of the source. Calls follow the shape of the full dose curve.
% is scaled to controls: 0 for no effect and ±100 for the full control effect; potency is read from the fitted curve at half-maximal effect.

The nature of the experiment: qHTS assay for small molecule agonists of the p53 signaling pathway (AID 651631). Also: nearly all actives have a fitted effect of over 15% in size. Particulars: HCT-116 p53RE-bla reporter, beta-lactamase FRET ratio, 16 h; series mostly up to 73.3 µM; activation: at the top concentration. The text has this: U.S. Tox21 Program National Center for Advancing Translational Sciences [NCATS] NIH Chemical Genomics Center [NCGC] U.S. Environmental Protection Agency [EPA] National Institutes of Environmental Health Sciences [NIEHS] National Toxicology Program [NTP] U.S. Food and Drug Administration [FDA] Tox21 Assay Overview: p53, a tumor suppressor protein, is activated following cellular insult, including DNA damage and other cellular stresses. The activation of p53 regulates cell fate by inducing DNA repair, cell cycle arrest, apoptosis, or cellular senescence. The activation of p53, therefore, is a good indicator of DNA damage and other cellular stresses. The CellSensor p53RE-bla HCT-116 cell line (Invitrogen) contains a stably integrated beta-lactamase reporter gene under control of the p53 response elements. The activation of the reporter gene under culture conditions can be detected by fluorescence intensity. This cell line was used to screen the Tox21 compound library in a 1536-well plate format and to identify agonists that activate the p53 signaling pathway.
Tox21 Assay Protocol Summary: The p53RE-bla cells were dispensed at 4,000 cells/5 ul/well in 1536-well black wall/clear bottom plates using a Multidrop dispenser. After the assay plates were incubated at a 37 C/5% CO2 incubator for 5 hours, 23 nL of compounds dissolved in DMSO, positive controls or DMSO only was transferred to the assay plate by a pin tool. The plates were incubated at 37 C for 16 hours. After 1 uL of LiveBLAzerTM B/G FRET substrate was added using a Flying Reagent Dispenser, the plates were incubated at room temperature for 2 hours, and fluorescence intensity was measured by an Envision plate reader.
`O=C(O)c1cccc(C(F)(F)F)c1`: the “activation” value was -0.644% (inactive). With `CCCCCCOC(=O)C(C)CC` (stereo not given), the “activation” value is -1.65% (inactive). Same read-out and setting: under `[Cl][Pt-2]([Cl])([Cl])[Cl]` stands -5.12% [at 95.1 µM] (inactive); under `CCC(=O)C(=O)CC`, -1.73% [at 95.1 µM] (inactive); under `Cc1nc2n(c(=O)c1CCN1CCC(c3noc4cc(F)ccc34)CC1)CCCC2`, -4.76% (inactive).

On to `Cc1c2ccccc2c(C)c2c1ccc1ccccc12`, for which the Potency was 30.3 µM (active) and 54.5 µM (active). `CC(C)(C)C1CCC(=O)CC1`: the “activation” value was -1.77% (inactive). In the case of `CN(C)Cc1cc(C(C)(C)C)c(O)c(C(C)(C)C)c1`, the “activation” value is -4.3% (inactive). `CCc1ccc(Br)cc1`: the “activation” value is -2.96% [at 95.1 µM] (inactive). With `COCCOc1cc2cc(C(=O)NC3CCN(C(C)C)CC3)n(CC(=O)Nc3ccc(Cl)cn3)c2cn1`, the “activation” value is -3.11% (inactive). Take `O=C1CCCCCCCCCCCCCCCO1`: the “activation” value was -3.76% (inactive). For `COc1cc(/C=C/c2ccccc2)oc(=O)c1`, the “activation” value is -1.78% [at 95.1 µM] (inactive).

Turning to `CC(CCc1ccccc1)NCC(O)c1ccc(O)c(C(N)=O)c1` (stereo not given), the “activation” value was -2.23% (inactive). Regarding `COc1cc(S(=O)(=O)O)c(C)cc1N=Nc1c(O)ccc2cc(S(=O)(=O)O)ccc12`, the “activation” value was -1.06% (inactive). Consider `CC(C)CCCCCOC(=O)CCS`, for which the “activation” value is 6.19% (inactive). Regarding `C[C@@H](O)[C@H](N)C(=O)O`, the “activation” value is -2.95% (inactive). For the molecule `COc1c(C)c2c(c(O)c1C/C=C(\C)CCC(=O)OCCN1CCOCC1)C(=O)OC2`, the Potency is 106 nM (active).

For the molecule `CCO[Si](OCC)(OCC)OCC`, the “activation” value was -3.11% [at 95.1 µM] (inactive).

Take `CC(C)=CCC1=C(O)c2ccccc2C(=O)C1=O`: the Potency is 1530 nM (active).

As to `CCCCOC(=O)CO`, the “activation” value was -2% (inactive). Regarding `COC(=O)Nc1nc2ccc(C(=O)c3ccccc3)cc2[nH]1`, the Potency is 160 nM (active). Consider `CCOC(=O)NNc1ccc(N(CC)CC(C)O)nn1` (stereo not given), for which the “activation” value is -3.22% (inactive). Same read-out and setting: under `CCCCCc1ccc(Cl)cc1` stands -3.14% (inactive); under `Nc1ccc(C(=O)O)c(O)c1`, -1.23% (inactive); under `CCCCC(CC)CN1CN(CC(CC)CCCC)CC(C)(N)C1` (stereo not given), -1.93% [at 34.7 µM] (inactive). For `C=C(CC)C(=O)c1ccc(OCC(=O)O)c(Cl)c1Cl`, the Potency is 11.9 µM (active) and 9.62 µM (active). With `Nc1ccc(NCCO)c([N+](=O)[O-])c1`, the “activation” value is -1.45% (inactive). As to `O=S(=O)(O)c1ccccc1/C=C/c1ccc(-c2ccc(/C=C/c3ccccc3S(=O)(=O)O)cc2)cc1`, the Potency is 17500 nM (active). In the case of `O=C(O)O`, the activation was -6.09% [at 8.3 µM] (inactive). For `C[Si](Cl)(c1ccccc1)c1ccccc1`, the “activation” value is 0.886% (inactive). Still for that read-out and setting: for `CCCC(=O)OCCc1ccccc1` the value was 2.95% (inactive); for `C=Cc1ccccc1C=C`, -1.53% [at 260 µM] (inactive); for `CCCCOC(=O)CC`, -2.16% (inactive). Take `NC(=S)NC(N)=S`: the “activation” value was 2.66% (inactive).

On to `C=Cc1cccc(C)c1`, for which the “activation” value is 0.537% (inactive). In the case of `Cc1ccc(-c2ccccc2)cc1`, the “activation” value is 2.09% (inactive).

As to `CCCCC/C=C\C/C=C\CCCCCCCC(=O)O`, the Potency result is “inactive and 68.6 µM (active)”. `Clc1nnc(Cl)c2ccccc12`: the “activation” value was -5.24% (inactive).

`c1ccsc1`: the “activation” value is -2.05% (inactive). Still for that read-out and setting: under `CC(=O)c1ccc(C(C)=O)cc1` stands 1.24% [at 95.1 µM] (inactive).
